The whole screen tested about 13,000 compounds, of which about 3,200 (25%) showed an effect of 50% or more. The list shows a part of the results.
tested on: P. falciparum stage V gametocytes; design: BacTiter-Glo ATP luminescence viability of purified stage V gametocytes in 384-well plates, per cent inhibition versus DMSO; conditions: 48 h, 5 µM; inhibitor

In order of rising “% Inhibition” value:
1. Cc1cnc2cc3c(cc2c1N1CCN(C)CC1)NCC3 [TCMDC-140363]  -97.35%
2. COc1ccc(C=NNc2nc3ccccc3[nH]2)cc1O [TCMDC-124104]  -79.21%
3. CC(=O)c1cc(N2CCCC2)ccc1N [TCMDC-125017]  -63.54%
4. O=C(Nc1ccnc(N2CC3CC2CN3Cc2cccc(O)c2)c1)c1ccc(F)cc1 (stereo not drawn) [TCMDC-134956]  -60.26%
5. COc1cc(Nc2nccc(-c3c(-c4cccc(NC(=O)c5c(F)cccc5F)c4)nn4ccccc34)n2)cc(OC)c1OC [TCMDC-135668]  -53.25%
6. O=C(/C=C/c1ccc(Cl)c(Cl)c1)NCCCCCN1CCC(NC(=O)c2cc(Cl)ccc2F)CC1 [TCMDC-135870]  -52.06%
7. CCc1cc2c(cc1CC)CC(NC[C@@H](O)c1ccc(O)c3[nH]c(=O)ccc13)C2 [TCMDC-138894]  -46.2%
8. Clc1ccc2c(N3CCCNCC3)ccnc2c1 [TCMDC-124813]  -27.2%
9. S=C(NCCc1ccccc1)Nc1ccc2ncsc2c1 [TCMDC-139021]  -23.08%
10. OC(CNCc1cccc(Oc2ccc(Cl)cc2)c1)c1cccc(C(F)(F)F)c1 (stereo not drawn) [TCMDC-140301]  -22.32%
11. Nc1nc(N)c2c(n1)CCC(c1ccccc1)C2 (stereo not drawn) [TCMDC-137806]  -20.76%
12. CCCCCC(=O)N1CCOC(CCN2CCc3c(c4ccccc4n3C)C2)(c2ccc(Cl)c(Cl)c2)C1 (stereo not drawn) [TCMDC-135564]  -20.19%
13. Cc1cccc2nc(-c3ccc(-c4ccc(CN5CCCCC5)cc4)s3)[nH]c12.O=C(O)C(F)(F)F [TCMDC-133902]  -19.5%
14. O=C(CCc1nc2c(cnn2-c2ccccc2)c(=O)[nH]1)NC1CCSc2ccccc21 (stereo not drawn) [TCMDC-124875]  -14.45%
15. FC(F)(F)c1ccc2[nH]c(-c3ccc(-c4ccc(CNCC5CCCO5)cc4)cc3)nc2c1.O=C(O)C(F)(F)F (stereo not drawn) [TCMDC-133096]  -14.34%
16. CCCCCCc1cc2cc(-c3nc(-c4ccc(OC)cc4)cs3)c(=O)oc2cc1O [TCMDC-124081]  -11.41%
17. Cc1cc(CNCCCCCCCNCc2ccc(Cl)cc2)ccc1O [TCMDC-140417]  -6.741%
18. CN(C)CCCOc1cccc(NC(=O)Nc2ccc(Cl)c(Cl)c2)c1 [TCMDC-139538]  -5.244%
19. O=C(CCc1cnc[nH]1)Nc1cccc(-c2cccc(-c3nc4ccc(C(F)(F)F)cc4[nH]3)c2)c1 [TCMDC-132157]  -1.759%
20. CC1(C)NC(N)=NC(=N)N1OCC1CCCCC1 [TCMDC-131616]  -0.7745%
21. CC(=O)Nc1nc(C(=O)Nc2ccc(-c3ccc(-c4nc5ccc(F)cc5[nH]4)cc3)cc2)cs1 [TCMDC-136779]  1.328%
22. C=CC(=O)Nc1ccc(Cl)cc1C(O)c1ccccc1 (stereo not drawn) [TCMDC-131787]  1.536%
23. OC(c1cccc(OCc2ccccc2)c1)C1CN(CCc2ccccc2)CCC1(O)c1ccccc1 (stereo not drawn) [TCMDC-131997]  1.971%
24. Cc1c(CNCCCNc2nc3ccccc3[nH]2)[nH]c2cc(Cl)cc(Cl)c12 [TCMDC-139964]  2.559%
25. CC(C)C[C@@H](NC(=O)NC1CCC(CCN2C3CCC2CC(OC(=O)C(CO)c2ccccc2)C3)CC1)C(O)(c1ccccc1)c1ccccc1 (stereo partly drawn) [TCMDC-136459]  3.057%
26. Cc1cc(-c2cccc(CNCc3ccccc3)c2)ccc1S(=O)(=O)NCCN1CCCC1 [TCMDC-132382]  4%
27. O=C(NCCCCCCNCc1ccc(-c2ccccc2)cc1)Nc1ccc(Cl)c(Cl)c1 [TCMDC-140706]  4.226%
28. O=C1COc2ccc3ccccc3c21 [TCMDC-123508]  4.476%
29. Cc1cc(C2NC(=O)c3ccccc3N2)c(C)n1-c1ccc2c(c1)OCO2 (stereo not drawn) [TCMDC-125051]  5.355%
30. Cc1cccc2nc(-c3ccc(-c4ccc(NC(=O)NCc5ccccc5)cc4)s3)[nH]c12 [TCMDC-133156]  6.679%
31. COc1ccc(C(C(=O)NC2CCN(C[C@H](O)c3ccnc4ccc(OC)cc34)CC2)N2CCc3ccccc3C2)cc1 (stereo partly drawn) [TCMDC-140986]  7.291%
32. N#Cc1ccc2c(c1)CN(CCCCNC(=O)c1ccc(-c3ccccc3)cc1)CC2 [TCMDC-139091]  8.247%
33. Cc1cnc(Nc2cccnc2)nc1Nc1ccccc1C(=O)NC(C)C [TCMDC-134207]  8.943%
34. Cc1c(-c2cccc(CNCCc3ccc(Cl)cc3)c2)cnc(N)c1C [TCMDC-138274]  9.871%
35. O=C(Nc1ccc(CN2CCN(S(=O)(=O)c3ccc(Cl)s3)CC2)cc1)c1cccs1 [TCMDC-136320]  18.17%
36. Cc1cccc2nc(-c3ccc(-c4cccc(CN5CCN(c6ccncc6)CC5)c4)s3)[nH]c12.O=C(O)C(F)(F)F [TCMDC-132917]  20.85%
37. CC(C)(C)c1ccc(S(=O)(=O)Nc2ccccc2N2CCOCC2)cc1 [TCMDC-124560]  22.48%
38. Oc1ccc(-c2cncc(NCc3ccc(F)c(F)c3)c2)cc1 [TCMDC-136668]  23.22%
39. CS(=O)(=O)c1ccc(Nc2ncc(-c3ccc(S(C)(=O)=O)cc3)c(OCC(F)(F)F)n2)cc1 [TCMDC-138524]  24.49%
40. NC1=NC2(CCCCC2)N(OCCCCCCc2ccccc2)C(N)=N1 [TCMDC-131605]  26.32%
41. Cc1cccc(-c2ccc(NC(=O)Nc3ccc4nccc(N5CCN(C)CC5)c4c3)cc2C)n1 [TCMDC-139353]  26.78%
42. CC(C)C1c2ccc(O)cc2CC2C(=O)N(C3CCCCC3)C(=O)N21 (stereo not drawn) [TCMDC-138120]  28.46%
43. CCCCC([C@@H](Cc1ccc2ccccc2c1)C(=O)N[C@H](C(=O)NC)C(C)(C)C)N(O)C=O (stereo partly drawn) [TCMDC-140405]  29.38%
44. CNc1cc(-c2ccc3ccnc(N)c3c2)nc(N)n1.O=CO [TCMDC-136539]  29.83%
45. CN(C)CCCOc1ccc(CCCCc2ccc(Cl)cc2C(=O)c2ccccc2)cc1 [TCMDC-131856]  31.42%
46. COC(=O)C(Cc1ccccc1)NC(=O)NC1CCN(c2ccnc(Nc3ccc(F)cc3)n2)C1 (stereo not drawn) [TCMDC-133597]  34.56%
47. Cc1cccc2nc(-c3ccc(-c4ccc(CN5CCN(c6ccncc6)CC5)cc4)s3)[nH]c12.O=C(O)C(F)(F)F [TCMDC-132912]  36.62%
48. O=C(Nc1cccc(-c2cccc(-c3nc4ccc(C(F)(F)F)cc4[nH]3)c2)c1)c1cnc[nH]1 [TCMDC-136935]  37.83%
49. Nc1ccc(-c2ccc3ccnc(N)c3c2)cn1 [TCMDC-133428]  40.89%
50. Cc1ccc(F)c(OCC2CCN(c3ccc(C(=O)NC4CC4)cn3)CC2)c1 [TCMDC-134037]  41.12%
51. Cc1cc(CNCCCCCCNCc2ccc(Cl)cc2)ccc1O [TCMDC-140414]  43.51%
52. Nc1nccc2ccc(-c3cccc(O)c3)cc12 [TCMDC-136758]  44.67%
53. Cc1cc(CNCCCCCNCc2ccc(Cl)cc2)ccc1O [TCMDC-140411]  48.45%
54. CN1CCCC(CN2CCN(Cc3cccc(-c4ccc(-c5nc6ccccc6[nH]5)s4)c3)CC2)C1.O=C(O)C(F)(F)F (stereo not drawn) [TCMDC-133904]  49.15%
55. OC(CNCc1cccc(Oc2ccc(Cl)cc2)c1)c1cc(C(F)(F)F)cc(C(F)(F)F)c1 (stereo not drawn) [TCMDC-140302]  49.58%
56. Cc1cccc2nc(-c3ccc(-c4cccc(CN5CCN(CC6CCCN(C)C6)CC5)c4)s3)[nH]c12.O=C(O)C(F)(F)F (stereo not drawn) [TCMDC-133909]  55.65%
57. CN(C)CCCOc1cccc(CCNCc2cccc(Oc3ccc(Cl)cc3)c2)c1 [TCMDC-140091]  58.44%
58. CN(C)CCCOc1ccc(CNCc2cccc(Oc3ccc(Cl)cc3)c2)cc1 [TCMDC-140101]  61.18%
59. Cc1nn(C2CCS(=O)(=O)C2)c(C)c1C1Nc2ccccc2C(=O)N1Cc1ccc2c(c1)OCO2 (stereo not drawn) [TCMDC-125241]  62.63%
60. CSc1nccc(-c2ccc3ccnc(N)c3c2)n1 [TCMDC-136641]  63.58%
61. CCNCc1cccc(-c2ccc3ccnc(N)c3c2)c1 [TCMDC-136869]  65.98%
62. CNCc1cccc(-c2ccc3ccnc(N)c3c2)c1 [TCMDC-136794]  70.03%
63. N#Cc1ccc(CNCCCCCCCNCc2ccc(-c3ccccc3)cc2)cc1 [TCMDC-140407]  71.46%
64. Cc1cc(-c2cccc(CNC3CCN(C)CC3)c2)ccc1S(=O)(=O)NC1CCC1 [TCMDC-132380]  72.06%
65. CN(C)CCCOc1ccc(CCNCc2cccc(Oc3ccc(Cl)cc3)c2)cc1 [TCMDC-140092]  79.59%
66. Cc1cc(-c2cccc(CNC3CCN(C)CC3)c2)ccc1S(=O)(=O)NCCN1CCCC1 [TCMDC-132383]  87.02%
67. CN1CCC(NCc2cccc(-c3ccc(S(=O)(=O)NCCN4CCCC4)c(F)c3)c2)CC1 [TCMDC-132222]  88.17%
68. Cc1cccc2nc(-c3ccc(-c4ccc(CN5CCN(CC6CCCN(C)C6)CC5)cc4)s3)[nH]c12.O=C(O)C(F)(F)F (stereo not drawn) [TCMDC-133899]  90.54%
69. CNCc1ccc(-c2ccc3ccnc(N)c3c2)cc1 [TCMDC-136789]  95.61%
70. Cc1cc(CNCCCCCCNCc2ccc(-c3ccccc3)cc2)ccc1O [TCMDC-140412]  99.09%
71. Cc1csc2nc(-c3ccccn3)nc(Nc3ccc4ncsc4c3)c12 [TCMDC-138923]  100.3%
72. Cc1cc(CNCCCCCCCNCc2ccc(-c3ccccc3)cc2)ccc1O [TCMDC-140415]  101%
73. Cc1cc(-c2cccc(CNC3CCCC3)c2)ccc1S(=O)(=O)NCCN1CCCC1 [TCMDC-132279]  103.9%
74. CC1(C)Cc2c([nH]c3ccccc23)C(CCCCCCCCC2=NC(C)(C)Cc3c2[nH]c2ccccc32)=N1 [TCMDC-137565]  110.1%
75. Cc1csc2nc(-c3ccccn3)nc(Nc3ccncn3)c12 [TCMDC-138927]  119.9%

From article PMC4552634, “A New Set of Chemical Starting Points with Plasmodium falciparum Transmission-Blocking Potential for Antimalarial Drug Discovery” (PLoS ONE, 2015)
